{
  "source": "PubChem BioAssay AID686978",
  "about": "(National Center for Advancing Translational Sciences (NCATS), 2013)",
  "note": "Screen size: about 420,000 compounds; about 64,000 (15%) were called active. Roughly 27% stayed inconclusive and do not appear here. The call rests on the fitted dose curve; in most records, active means well fitted inhibition curve with a large enough effect; inconclusive means small, poorly fitted or top-dose-only effect; inactive means flat fitted curve, though single readings scatter. Not all results are given here. Where a call stands in place of a potency, no number is given. Potency means the concentration at half of the fitted maximal effect.",
  "data": [
    {"test": "qHTS for Inhibitors of human tyrosyl-DNA phosphodiesterase 1 (TDP1): qHTS in cells in absence of CPT; further: nearly all actives have a fitted effect of over 55% in size", "conditions": "DT40 Tdp1-/- hTDP1 cells, no CPT, ATP luminescence, 48 h; activity change, negative = growth inhibition: at 46.2 µM (top of the series)", "outline": "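Stably hTDP1-transfected Tdp1-null chicken DT40 cells were treated with library compounds minus camptothecin and grown for at least 48 hr at 37 °C, after which cellular ATP was quantified by luminescence.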", "values": [
      {"compound": "NC(=O)c1sc2nc3c(c(-c4ccccc4)c2c1N)CCC3", "Potency": "13 µM (active)"},
      {"compound": "O=C(CSC1=NCCS1)Nc1nc(-c2ccccc2)cs1", "Potency": "inactive"},
      {"compound": "O=C1Oc2ccccc2C(=O)/C1=C/c1ccccc1O", "Potency": "8.2 µM (active)"},
      {"compound": "CCCn1nnnc1NCc1ccc(CC)cc1", "Potency": "inactive"},
      {"compound": "O=C(NCCc1c[nH]c2ccccc12)C(=O)NCC1CCCO1", "note": "(centres undefined)", "Potency": "inactive"},
      {"compound": "Cc1ccc(/C=N/NC(=S)NC2CCCCC2)o1", "Potency": "4.11 µM (active)"},
      {"compound": "CCOc1ccc(N/C=C/C(=O)c2cc(OC)c(OC)c(OC)c2)cc1", "Potency": "6.51 µM (active)"},
      {"compound": "CN(C)S(=O)(=O)c1ccc(C(=O)NCCN=C2NS(=O)(=O)c3ccccc32)cc1", "Potency": "inactive"},
      {"compound": "COCCCN1C(=O)C(CC(=O)NCc2cccs2)CC(C(=O)N2CCOCC2)=C1C", "note": "(centres undefined)", "Potency": "inactive"},
      {"compound": "CCC(=O)Nc1cccc(NC(=O)CSc2nnc(-c3ccc(NS(C)(=O)=O)cc3)n2C)c1", "Potency": "inactive"},
      {"compound": "Cc1nc(-c2ccc([N+](=O)[O-])cc2)c(-c2ccccc2)o1", "Potency": "inactive"},
      {"compound": "COc1ccc(-n2c(SCC(=O)OC(C)C)nnc2-c2ccccn2)cc1", "Potency": "inactive"},
      {"compound": "COc1ccc(CCNC(=O)COC(=O)Cc2cccc(F)c2)cc1", "Potency": "inactive"},
      {"compound": "COc1cc(CN2CCCC(C(=O)c3ccc(SC)cc3)C2)cc(Cl)c1O", "note": "(centres undefined)", "Potency": "14.6 µM (active)"},
      {"compound": "C=CCC(NCc1ccco1)c1ccc(OC)cc1", "note": "(centres undefined)", "Potency": "inactive"},
      {"compound": "Cc1cc(=O)oc(C)c1C(=O)N1CCCCC1", "Potency": "inactive"},
      {"compound": "O=S1(=O)CCN(Cc2ccccc2Cl)CC1", "Potency": "inactive"},
      {"compound": "COc1ccc(CCNC(=O)COC(=O)Cc2cc(OC)c(OC)c(OC)c2)cc1", "Potency": "inactive"},
      {"compound": "Cc1ccc(CSCCNC(=O)CN(c2ccc(F)cc2)S(C)(=O)=O)cc1", "Potency": "inactive"},
      {"compound": "O=C(Nc1cc2c3c(c1)CC(=O)N3CCC2)c1ccccc1F", "Potency": "inactive"},
      {"compound": "CC(=O)Oc1cc2c(C(=O)NCCN3CCOCC3)c(C)oc2c2ccccc12", "Potency": "16.4 µM (active)"},
      {"compound": "Cc1cccc(S(=O)(=O)N(C)C[C@@H]2OCc3cnnn3CCCC(=O)N([C@H](C)CO)C[C@@H]2C)c1", "Potency": "inactive"},
      {"compound": "CN(c1ccc(O)cc1)c1nc(-c2cccnc2)cs1", "Potency": "inactive"},
      {"compound": "COc1ccc(OCCCC(=O)OC(C)C(=O)Nc2ccccc2[N+](=O)[O-])cc1", "note": "(centres undefined)", "Potency": "inactive"},
      {"compound": "Cc1cc2nc3c(=O)n(Cc4ccccc4)c(=O)[nH]c3nc2cc1N", "Potency": "inactive"},
      {"compound": "Cc1cc(C)n2nc(C(=O)Nc3cccc(S(=O)(=O)N4CCOCC4)c3)nc2n1", "Potency": "inactive"},
      {"compound": "Cc1ccc(SCCC(=O)OCC(=O)Nc2ncc(Cl)cc2Cl)cc1", "Potency": "inactive"},
      {"compound": "O=c1c2c(-c3ccccc3)ccnc2[nH]n1-c1ccccc1", "Potency": "inactive"},
      {"compound": "O=C(CSc1ccc([N+](=O)[O-])cn1)Nc1ccc(N2CCOCC2)cc1", "Potency": "inactive"},
      {"compound": "CCOC(=O)c1ccccc1NC(=O)COC(=O)CCC(=O)N1CCOCC1", "Potency": "inactive"},
      {"compound": "Cc1cc(-c2n[nH]c(=S)n2/N=C/C(Br)=C/c2ccccc2)n[nH]1", "Potency": "2.06 µM (active)"},
      {"compound": "CC(C)(C)n1cnnc1Sc1ccc([N+](=O)[O-])cn1", "Potency": "inactive"},
      {"compound": "Nn1c(SCC(=O)Nc2ccc3c(c2)CCC3)nnc1C1CC1", "Potency": "inactive"},
      {"compound": "Cc1ccc(Cl)cc1NC(=O)C1CCN(S(C)(=O)=O)CC1", "Potency": "inactive"},
      {"compound": "CCOc1ccc(S(=O)(=O)N2CCC(C(=O)NCc3ccccn3)CC2)cc1Cl", "Potency": "inactive"},
      {"compound": "Cc1ccc(C)c(OCCC(=O)OCC(=O)N2CCN(c3ccccc3)CC2)c1", "Potency": "inactive"},
      {"compound": "CC(=O)/C(C)=N\\O", "Potency": "inactive"},
      {"compound": "CCC(=NC1CC(C)(C)NC(C)(C)C1)C1=C(O)CC(C)(C)CC1=O", "Potency": "inactive"},
      {"compound": "CC(C)n1c(O)c(N=Nc2ccccn2)c2ccccc21", "Potency": "inactive"},
      {"compound": "CC(C)Cn1c(SCC(=O)Nc2ccc(Cl)cc2F)nc(O)cc1=O", "Potency": "inactive"},
      {"compound": "CC(C(=O)O)N1C(=O)c2cccc3cccc1c23", "note": "(centres undefined)", "Potency": "inactive"},
      {"compound": "NC(=O)NC(=O)C(OC(=O)CCNS(=O)(=O)c1ccccc1)c1ccccc1", "note": "(centres undefined)", "Potency": "inactive"},
      {"compound": "COc1ccc(Cc2nc(-c3ccccn3)no2)cc1OC", "Potency": "inactive"},
      {"compound": "CCOC(=O)c1cc2c(nc1NC(=S)Nc1ccccc1)CC(C)(CC)OC2", "note": "(centres undefined)", "Potency": "inactive"},
      {"compound": "O=S(=O)(c1ccc(F)cc1)N1CCN(C(=S)NCc2ccco2)CC1", "Potency": "inactive"},
      {"compound": "CC(C)NS(=O)(=O)c1ccc(NC(=O)c2cccnc2)cc1", "Potency": "inactive"},
      {"compound": "CCOC(=O)c1c(C(C#N)C#N)cc(C)nc1C", "Potency": "inactive"},
      {"compound": "CSc1ccccc1OCc1cc(C(=O)N(C)CCc2c(C)n[nH]c2C)no1", "Potency": "inactive"},
      {"compound": "COc1ccc(CCNC(=O)c2c3c(nc4ccccc24)C(=O)N(C2CCCCC2)C3)cc1OC", "Potency": "23.1 µM (active)"},
      {"compound": "Cc1ccc(S(=O)(=O)N(C)C)cc1NC(=O)c1ccc(-n2cncn2)c([N+](=O)[O-])c1", "Potency": "inactive"},
      {"compound": "Cc1ccc(NC(=O)C(c2ccccc2)N2CCN(C(=O)c3ccco3)CC2)cc1", "note": "(centres undefined)", "Potency": "inactive"},
      {"compound": "Cc1ccc(Cn2c(CCCNC(=O)C3CCCCC3)nc3ccccc32)cc1", "Potency": "20.6 µM (active)"},
      {"compound": "OC(COc1cccc(OCC(O)CN2CCCC2)c1)CN1CCCC1", "note": "(centres undefined)", "Potency": "inactive"},
      {"compound": "CN1C(=O)/C(=C/c2ccco2)SC1=Nc1cccc(C(=O)O)c1", "Potency": "inactive"},
      {"compound": "CC1=C(C(=O)Nc2ccccc2)C(c2ccc(C)cc2)n2nc(SCc3ccccc3C)nc2N1", "note": "(centres undefined)", "Potency": "inactive"},
      {"compound": "O=S(=O)(NCc1ccccc1)c1ccc(S(=O)(=O)N2CCCC2)cc1", "Potency": "inactive"},
      {"compound": "CCOC(=O)N1CCN(C(=O)C2CCN(Cc3ccc(OC)cc3OC)CC2)CC1", "Potency": "inactive"},
      {"compound": "Cc1ccc(C)c(N2CCN(C(=O)Cn3nc(C)c4sc5ccccc5c4c3=O)CC2)c1", "Potency": "23.1 µM (active)"},
      {"compound": "O=C(O)c1ccc(NN=CC2=C(N3CCOCC3)/C(=C/c3ccccc3)CC2)cc1", "Potency": "3.26 µM (active)"},
      {"compound": "C=CCC(NC(=O)Cc1ccccc1)C(=O)NCCC", "note": "(centres undefined)", "Potency": "inactive"},
      {"compound": "COc1ccc(NC(=O)CSc2nnc(-c3nnn(-c4ccc(F)cc4)c3C)o2)cc1", "Potency": "inactive"},
      {"compound": "COC(=O)c1ccc2nc(-c3cccc(Br)c3)c(Cc3ccccc3C(F)(F)F)n2c1", "Potency": "inactive"},
      {"compound": "CCOc1ccccc1N(CC(=O)Nc1ccccc1C(=O)OC)S(C)(=O)=O", "Potency": "inactive"},
      {"compound": "Cn1cccc1C(=O)OCC(=O)NCCc1ccccc1", "Potency": "inactive"},
      {"compound": "Cc1cnc(CNc2cc(-c3c(C)noc3C)ncn2)cn1", "Potency": "inactive"},
      {"compound": "COc1ccccc1N(C)S(=O)(=O)c1ccc(C(=O)NC2CCCCCC2)cc1", "Potency": "23.1 µM (active)"},
      {"compound": "C/C=C/C=C/C(=O)O", "Potency": "inactive"},
      {"compound": "O=C(NCc1cccs1)C1CCN(S(=O)(=O)c2ccc3c(c2)OCCO3)CC1", "Potency": "inactive"},
      {"compound": "CCC(C)NCCOCCOc1ccc(Br)cc1C", "note": "(centres undefined)", "Potency": "20.6 µM (active)"}
    ]}
  ]
}
